Source: PubChem BioAssay (NCI)
Values joined by “and” are separate entries in the source; they are usually repeats but may differ in a detail not shown here. Equal entries are not always repeated. This is part of a sample that, as a whole, favours compounds with a hit. Of some 83,000 tested, about 20% had one in any assay.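 The test compound was applied at a single concentration to cells in 96-well plates for 48 hours, and percent growth was recorded.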 Active and inactive are the calls of the source. How the source made its calls: active means growth percent below 10; inactive means the rest.

system: MDA-MB-468 breast; experiment: NCI-60 one-dose screen, 48 h (100 = growth as untreated, 0 = no growth, -100 = all killed); conditions: 10 µM unless noted

Row | Compound | growth
1 | CCOc1c(OC)cc2c(c1O)C(=O)N[C@@H]1[C@@H](O)[C@@H](O)[C@H](O)C[C@@H]21 | 94.9% (inactive)
2 | CN(C)c1cc(NN=C(c2ccc(O)cc2)c2ccc(O)cc2)c([N+](=O)[O-])cc1[N+](=O)[O-] | 102% (inactive)
3 | CC(C)C(C)C(N)C(=O)O (stereo not given) | 107% (inactive)
4 | CCCn1cnc2c(c1=N)C(c1ccc(Cl)cc1)c1sc3c(C)cccc3c1O2 (stereo not given) | 30.9% (inactive)
5 | CCCCNC1=C(OCC)C(=O)c2ccccc2C1=O | 56.3% (inactive)
6 | Cc1ccc2c(c1)C(C)Cc1c(ncnc1-n1cnc3ccccc31)N2C (stereo not given) | 30.8% (inactive)
7 | Cc1cn(-c2cc(NC(=O)c3cncc(C#Cc4cnc5ccc(OCCCS(C)(=O)=O)nn45)c3)cc(C(F)(F)F)c2)cn1 | -22.5% (active)
8 | CN(CCCCCl)P(=O)(OCc1ccc([N+](=O)[O-])o1)C(F)(F)C[C@H](NC(=O)CNC(=O)c1ccc(N=[N+]=[N-])cc1)C(=O)NCCc1ccc(O)cc1 (stereo not given in full) | 12.5% (inactive)
9 | COc1ccc(Cc2nn(CC(=O)N/N=C/c3ccc(Cl)cc3)c(=O)c3c(C)noc23)cc1 | 80.4% (inactive)
10 | C=C1CCc2nc(SCC(=O)O)ccc2N1 | 97.3% (inactive)
11 | CCOC(=O)C(Cc1ccccc1)n1c(O)c(/C=N/c2ncc(Cc3ccc(Cl)cc3Cl)s2)sc1=S (stereo not given) | -0.681% (active)
12 | N#Cc1c(-c2ccc(Cl)cc2)nc2c(c(-c3ccccc3)nn2-c2ccccc2)c1-c1ccc(O)cc1 | 31.2% (inactive)
13 | C#CCn1c(-c2cc(OC)c(OC)cc2Br)nc(-c2ccccc2)c1-c1ccccc1 | 5.05% (active)
14 | CCCn1c(=O)c2c(nc(-c3cccc(OCCCCl)c3)n2C)n(CCC)c1=O | 23.6% (inactive)
15 | CCOC(=O)CSc1ncnc2c1c(-c1ccccc1)c(-c1ccccc1)n2-c1ccc(C)cc1 | 51.9% (inactive)
16 | COc1ccc(-c2cs/c(=N\N=C\c3ccc(O)cc3O)n2/N=C/c2ccc(O)cc2O)cc1 | -23.3% (active)
17 | Cc1ccc(S(=O)(=O)NCCNc2nc(Nc3ccc(N4CCN(C)CC4)cc3)nc3ccsc23)cc1 | 94.1% (inactive)
18 | COc1cc2nc(Nc3cccc(F)c3)nc(Nc3cc(C)[nH]n3)c2cc1OC | -76.6% [20 µM] (active)
19 | O=C(Nc1ccc(-n2ccc3c(NC(=O)c4ccccc4)nccc32)cc1)c1ccc(Cl)c(C(F)(F)F)c1 | -9.71% (active)
20 | Clc1ccc(C2=NN(c3ccc(Cl)cc3)C(c3cccc(Nc4ccnc5cc(Cl)ccc45)c3)C2)cc1 (stereo not given) | 78.2% (inactive)

Row | Compound | growth
21 | c1ccc(NCc2ccc3c(c2)OCO3)cc1 | 104% (inactive) and 97.7% (inactive)
22 | CN(C)C=Nc1cc(Cl)ccc1Cl | 102% (inactive)
23 | O=C(O)Cc1ccc(O)c(O)c1 | 86% (inactive)
24 | N=C(N)c1ccc(-c2ccc(-c3ccc(F)cc3)s2)cc1 | -90.7% (active)
25 | CCc1c(C)c2cc(-n3c(-c4ccc(OC)cc4)csc3=N)c(O)c(C)c2oc1=O | 17% (inactive)
26 | CC(=O)Nc1ccc(/C=C/C(=O)c2ccccc2)cc1 | 52% (inactive)
27 | CC1C(/C=N/NC(N)=S)C(C#N)(C#N)C1(C#N)C#N (stereo not given) | 113% (inactive)
28 | COc1cc(/C=C/C(=O)N2CCN(C(=O)c3cc(OC)c(OC)c(OC)c3)CC2)ccc1OCCCN1C(=O)c2cccc3cccc(c23)C1=O | 102% (inactive)
29 | CN1CCN(C(=O)OCc2ccc3c(Cl)cc(Cl)c(O)c3n2)CC1 | 67.1% (inactive)
30 | C/C(=N\N1CC(=O)NC1=O)c1ccc([N+](=O)[O-])o1 | 95.7% (inactive)
31 | CSc1nc(N)c(CNC(C)c2ccccc2)c(=O)n1C (stereo not given) | 97.4% (inactive)
32 | O=[N+]([O-])c1ccc(Oc2ccccc2)cc1 | 103% (inactive) and 113% (inactive)
33 | O=c1c2cc(-c3ccc(F)cc3F)ccc2n(Nc2ccccc2)c(=O)n1-c1cccc(C(F)(F)F)c1 | -10.4% (active)
34 | O=NN(CCCl)C(=O)Nc1ccc(NC(=O)N(CCCl)N=O)cc1 | 96.4% (inactive)
35 | CCOc1cc(/C=N\NC(=O)N/N=C/c2ccc(O)c(OCC)c2)ccc1O | 3.75% (active)
36 | Fc1ccc(-c2cn3c(-c4c[nH]c5ccc(Br)cc45)csc3n2)cc1 | 74.9% (inactive)
37 | O=C(O)c1ccc(NC(=O)c2ccc(Nc3ccnc(C(F)(F)F)c3)cc2)cc1 | 99.8% (inactive)
38 | N#C/C(=C/C=C/c1cccc(Cl)c1)S(=O)c1ccccc1 (stereo not given) | -46% (active)
39 | CC1(C)N=C(N)N=C(N)N1c1cccc(/C=C/C=C/c2cccc([N+](=O)[O-])c2)c1 | 16.2% (inactive)
40 | Cc1ccc(-c2nc(N3CCCNCC3)c3oc(-c4ccccc4)nc3n2)cc1 | -76.2% (active)
